Shown are actives, neighbours in structure and some others; about 10% of the full set was active somewhere.
G9a inh – G9a (human) methyltransferase inhibition; Q96KQ7; G9a H3K9 monomethylation, AlphaScreen, 2 h; Potency, µM (doses to about 102 µM), for inactives: at the top dose activity, negative = inhibition, most hits filed as inhibitors; 8.8% of 350,000 active; also: potency is read from the fitted curve at half-maximal effect; % is scaled to controls: 0 for no effect and ±100 for the full control effect; nearly all actives have a fitted effect of over 75% in size
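AlphaScreen read-out: biotin-H3K9 peptide (500 nM) methylation by 20 nM enzyme with 20 uM SAM, 2 h at room temperature after 15 min compound preincubation; anti-monomethyl H3K9 antibody plus donor/acceptor beads, 10 min dark.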
JMJD2A Tudor inh – JMJD2A Tudor domain (human) inhibition; O75164; AlphaScreen JMJD2A-Tudor / H3K4me3 peptide binding; 4.4% of 390,000 active; Potency, µM (series often up to 114 µM), for the others: top-dose activity change, negative = inhibition, hits mostly inhibitors; also: potency is read from the fitted curve at half-maximal effect; % is scaled to controls: 0 for no effect and ±100 for the full control effect; nearly all actives have a fitted effect of over 50% in size
CtBP-E1A inh – blocks the CtBP interaction with E1A. AlphaScreen GST-E1A/His-CtBP binding, 1536-well; stronger effect = lower value. activity change, % (no concentration beside the values). 0.49% of 340,000 active. AID 651724; in the data active = activity change below about -65%; inconclusive = mostly about -30% to -63%; also: % is scaled to controls: 0 for no effect and ±100 for the full control effect
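Protein mix (5X: 125 nM each GST-E1A, His-CtBP) was incubated with pinned compound 2 h at 37 deg C in dark, in 50 mM Tris pH 8.0 buffer with 300 mM NaCl. Glutathione donor and nickel acceptor beads followed; AlphaScreen signal read after 1 h.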
HP1b chromo inh – inhibitors of HP1-beta chromodomain binding to methylated histone tails; P83916; AlphaScreen HP1-beta / biotin-H3K9me3 peptide binding; Potency, µM (series often up to 114 µM), for the others: at the highest dose activity change, negative = inhibition, actives largely listed as inhibitors; 0.56% of 390,000 active; also: potency is read from the fitted curve at half-maximal effect; nearly all actives have a fitted effect of over 70% in size
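AlphaScreen: HP1-beta (50 nM) preformed 30 min with biotin-H3(1-18)K9me3 peptide (50 nM) in PBS pH 7.4, 0.01% Tween-20. Compound added for 30 min at RT, then streptavidin donor/nickel chelate acceptor beads (10 ug/mL) for 30 min.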
BAZ2B inh – inhibitors of human BAZ2B bromodomain | 4.4% of 360,000 active | Q9UIF8 | AID 504333 | Potency, µM (series often up to 114 µM), inactives show at the top dose activity change, negative = inhibition, most hits filed as inhibitors | AlphaScreen BAZ2B-H3K14Ac peptide displacement; also: potency is read from the fitted curve at half-maximal effect; % is scaled to controls: 0 for no effect and ±100 for the full control effect; nearly all actives have a fitted effect of over 60% in size
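Protein-peptide AlphaScreen: BAZ2B 50 nM, b-H3K14Ac 50 nM, 1x PBS pH 7.4 + 0.01% Tween-20. Preincubation 30 min RT; cpd 30 min RT (top 110 uM); beads 20 min RT, light-protected.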
Six1-Eya2 blk – Six1/Eya2 interaction inhibition. Q15475+O00167. AlphaScreen GST-Six1/His-Eya2 binding, biochemical; stronger effect = lower value. activity change, % (concentration not given with the values). 0.56% of 360,000 active; in the data active = activity change below about -65%; inconclusive = mostly about -30% to -63%; also: % is scaled to controls: 0 for no effect and ±100 for the full control effect
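AlphaScreen luminescence read after one hour at 37 °C in darkness. Pin-transferred compounds met GST-Six1 and His-Eya2 protein (5X stock 250 nM/500 nM) plus glutathione donor and Ni-chelate acceptor beads (5X, 50 ug/mL).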
* hit, by the source's call; ? = inconclusive; · = not tested or not shown; [ ] = remark or other dose. Unless noted, calls follow the shape of the dose curve; as a rule, active = well fitted inhibition curve with a large enough effect; inconclusive = small, poorly fitted or top-dose-only effect; inactive = no such curve, though single readings can be large or run the other way.

SMILES	G9a inh	JMJD2A Tudor inh	CtBP-E1A inh	HP1b chromo inh	BAZ2B inh	Six1-Eya2 blk
S=C(Nc1ccc(-c2nc3ccccc3[nH]2)cc1)Nc1cccnc1	45µM*	-34%	-23	-36%	-27%	-15
O=C(CCCc1ccccc1)Nc1ccc(S(=O)(=O)N2CCOCC2)cc1	·	3%	3	45%	-17%	-1
COc1ccc(NC(=O)CCNC(=O)C2CCN(S(=O)(=O)c3ccc(OC)cc3)CC2)cc1	4%	-19%	0	23%	-12%	-2
Cc1ccc(NC(=O)[C@H](Cc2ccccc2)NC(=O)[C@@H]2Cc3ccccc3CN2)c(C)c1	35µM*	-12%	-5	34%	-20%[57.1 µM]	6
Cc1nc(CN2CCN(C(=O)NC3(c4ccccc4)CC3)CC2)cs1	-6%[12.7 µM]	14%[11.4 µM]	6	29%	1%	9
NS(=O)(=O)c1ccc(NC(=O)COC(=O)COc2ccccc2)cc1	61%[12.7 µM]	-22%	·	19%	13%	1
CCCC(=O)NC(=S)Nc1ccc(NC(=O)c2cccs2)cc1	11µM*	-7%	8	44%	3%	-3
CN1C(=O)C(=O)/C(=C(/O)c2ccc(Br)cc2)C1c1cccc([N+](=O)[O-])c1 (stereo not given)	50µM*	-25%	0	10%	-9%	3
CN(C)CCNc1cccc2sc3ccc(O)cc3c(=O)c12	·	·	-67*	·	·	?
COc1ccc(OCC(=O)N/N=C2\CCCCc3ccccc32)cc1	-7%	14µM*	-1	8%	-31%	4
Cn1c2ccccc2c(=O)c2ccc(C#CC3(O)CCCCC3)cc21	79µM*	32%	17	147%	17%	8
CNC(=S)NNc1nc(-c2ccccc2)c2cc(Cl)ccc2n1	·	?	-30	-19%	·	-20
Cc1c(N2C(=O)c3ccc4c5c(ccc(c35)C2=O)CC4)c(=O)n(-c2ccccc2)n1C	50µM*	?	-11	?	56µM*	-8
O=C1Nc2ccccc2/C1=N\c1sc2c(c1C(=O)Nc1ccccc1)CCCC2	13µM*	?	5	3%	-25%	-6
Cc1cccc(C)c1NC(=O)CS(=O)CC(=O)Nc1ccc(N2CCOCC2)cc1 (stereo not given)	?	-3%	-12	3%	-1%	2
Nn1c(-c2ccccc2Cl)nnc1-c1ccccc1Cl	3.5µM*	-28%	1	22%	-12%	-6
Cc1cc(NC(=S)N(CCCN2CCN(C)CC2)Cc2ccco2)ccc1Cl	32µM*	-17%	-10	6%	-27%	0
CCCCN(C(=O)C1CCC1)c1c(N)n(CC(C)C)c(=O)[nH]c1=O	-38%	-17%	-4	5%	8%	4
COC(=O)CN1C(=O)[C@H]2[C@@H](c3ccc(C)o3)N3C(=O)CN(Cc4ccccc4)C(=O)[C@@]3(C)[C@H]2C1=O	45µM*	-22%	·	37%	-22%	5
CC(=O)C1=C(O)C(=O)N(CCCN2CCOCC2)C1c1ccccc1[N+](=O)[O-] (stereo not given)	?	-30%	-2	?	?	-5
Cc1nonc1NC(=O)CSc1ccc(-c2ccccc2)nn1	9%	-5%	1	35%	-2%	-3
CCCCCC(=O)Nc1cc(N(C)C)nc2ccccc12	1%[12.7 µM]	14%	6	46%	12%	-1
N#Cc1nc(COc2ccc(Br)cc2)oc1NCCN1CCOCC1	50µM*	-27%	-7	13%	?	-5
O=c1c2ccccc2nc(-c2ccc(Cl)cc2Cl)n1O	9%	-4%[11.4 µM]	·	-2%	?	-1
CC1=CC(C)(C)Nc2ccc(C)cc21	45µM*	?	0	7%	50µM*	-13
SMILES	G9a inh	JMJD2A Tudor inh	CtBP-E1A inh	HP1b chromo inh	BAZ2B inh	Six1-Eya2 blk
O=[N+]([O-])c1ccc(-c2nnc3cccc(Cl)n23)cc1	35µM*	56µM*	-16	22%	?	1
COc1cccc(C=NN2CCCCCC2)c1OC	·	56µM*	-24	?	·	-20
Nc1nnnn1/N=C/c1cc(Cl)cc(Cl)c1O	·	40µM*	-17	16%	-3%	-20
Cc1ccc(-n2nc(CO)c(C(=O)NCCc3ccccc3)n2)cc1C	-1%[59 µM]	-22%	·	-13%	-4%	·
CN(C)c1ccc(NC(=O)CN2CCC(NC(=O)C3CCCCC3)CC2)cc1	?	?	0	-18%	-38%	14
Cc1ccc(N(Cc2cc(=O)[nH]c3ccccc23)C(=O)C(C)C)c(C)c1	?	-18%	-4	56%	24%	16
CN1CCN(C(=O)CCCN2C(=O)/C(=C/c3ccccc3)SC2=S)CC1	?	?	-11	-38%	?	6
CCN(CC)c1ccc(CNCc2cccs2)cc1	?	?	-17	-1%	50µM*	-28
O=S(=O)(c1ccc(Br)s1)N1CCN(c2ccc(F)cc2)CC1	40µM*	-14%	-18	-8%	6%	-6
COc1ccc(OC)c(NC(=O)CSc2nnnn2C2CCCC2)c1	15%	-18%	-2	9%	-16%	-2
COc1ccc(/C=N/N(CCC(=O)NC(C)(C)C)C2=NS(=O)(=O)c3ccccc32)cc1	15%	11%	-3	38%	14%	-11
Cc1noc(C)c1NC(=O)N(C)C[C@@H]1Oc2c(NC(=O)c3ccncc3)cccc2C(=O)N([C@H](C)CO)C[C@@H]1C	·	35µM*	-1	4%	·	1
CC(C)c1ccc(C2CC(=O)N3CN(Cc4ccco4)CSC3=C2C#N)cc1 (stereo not given)	2.8µM*	40µM*	-3	?	50µM*	-3
Cc1cc(C)c2[nH]c(O)c(N=NC3=NC(=O)CS3)c2c1	·	-29%	0	15%	?	-11
CC1=N/C(=C/c2cc(Br)cc(Br)c2O)C(=O)O1	?	-21%	·	25%	9%	5
CCC1Oc2ccc(C)cc2N(CC(=O)NCCc2ccccc2)C1=O (stereo not given)	0%[59 µM]	-9%	·	-6%	1%	·
COc1ccc(/C=N/NC(=O)CN2CCCCCCC2)c(C)c1C	8.9µM*	5µM*	-12	?	56µM*	-8
Fc1ccc(CNc2ncnc3onc(-c4ccc(F)cc4)c23)cc1	-14%[59 µM]	7%	·	42%	25%[57.1 µM]	·
Cc1cccc(CN2C(=O)c3ccccc3S(=O)(=O)c3ccc(C(=O)N4CCN(c5cc(C)ccc5C)CC4)cc32)c1	?	-14%	·	24%	-23%	·
